Assay [1] in a line: resazurin metabolic signal in HepG2 cells – cell-based, resazurin fluorescence, 24 h, PK04 Diversity Set, profiling panel (AID 1172). Conditions: HepG2 viability, higher = more signal. Background: Alamar Blue is a resazurin reagent that responds to reducing activity.
Assay [2] in a line: budding yeast growth changes without added modifier – OD600, strain BY4716, 24 h, basal condition, primary screen (AID 1173). Particulars: S. cerevisiae BY4716 growth, OD600, 24 h; higher = more signal, called active from +8 up or from −8 down.
The nature of assay [3]: viability profiling in MM1S myeloma cells – cell-based, resazurin fluorescence, basal, 24 h, PK04 Diversity Set, profiling panel (AID 1174).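 Also: MM1S multiple myeloma cell line.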 Particulars: higher = more signal, called active from +8 up or from −8 down.
Assay [4] concerns the target Dihydroorotate dehydrogenase (quinone), mitochondrial (Plasmodium falciparum (isolate 3D7)) (UniProt Q08210). The experiment in a line: inhibition of P. falciparum DHODH – biochemical, C-terminal His tag, absorbance 600 nm, primary screen (AID 1175).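 Also: recombinant parasite enzyme with a five histidine tag at its C terminus.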 Particulars: PfDHODH enzyme, DCIP absorbance 600 nm; higher = more signal, called active from +8 up or from −8 down.
Assay [5] is described as follows: inhibition of PAO1 biofilm formation – strain PAO1, LB-PBS medium, absorbance 600 nm, primary screen (AID 1176). Conditions: P. aeruginosa PAO1 growth/biofilm, A600, 12 h; higher = more signal.
Assay [6] is described as follows: growth modulation of vineyard yeast isolate – strain RM11-1a, OD600, basal, 24 h, primary screen (AID 1177).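 Also: cultures grown under basal conditions with no added stressor.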 Conditions: S. cerevisiae RM11-1a growth, OD600, 24 h; higher = more signal, called active from +8 up or from −8 down.
Assay [7] can be described thus: growth of efflux-deficient E. coli DRC39 – strain DRC39, OD650, 24 h, E. coli filamentation inducers, primary screen (AID 1178).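 Also: growth measured as culture turbidity by optical density at 650 nm.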 Conditions: E. coli DRC39 acrAB, higher = more signal, called active from +8 up or from −8 down.
The nature of assay [8]: growth of efflux-deficient E. coli DRC39 – strain DRC39, OD650, 48 h, E. coli filamentation inducers, primary screen (AID 1179).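 Also: screen aims at cell division blockers that make cells filament.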 Particulars: E. coli DRC39 delta-acrAB growth, higher = more signal, called active from +8 up or from −8 down.
The nature of assay [9]: viability profiling in RPMI8226 myeloma cells – cell-based, resazurin fluorescence, basal, 24 h, PK04 Diversity Set, profiling panel (AID 1180).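 Also: RPMI8826 multiple myeloma cell line at 5000 cells per well.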 Conditions: higher = more signal.
Assay [10] has as its target E3 ubiquitin-protein ligase XIAP (Homo sapiens) (UniProt P98170). The experiment in a line: small molecules binding XIAP protein – biophysical, small-molecule microarray, fluorescence 635 nm, primary screen (AID 1181).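 Also: score merges 667 nm emission and signal to noise over triplicate slides.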 Particulars: higher = more signal.
For assay [11], the system named is XIP peptide (Xip251-270) binding. The experiment in a line: XIP fragment 251-270 binding compounds – biochemical, small-molecule microarray, fluorescence 635/667 nm, 0.1 µg/mL protein, primary screen (AID 1182). Conditions: fluorescent protein binding, 635 nm, higher = more signal, called active from +8 up or from −8 down.
Assay [12] has as its system XIP peptide (Xip251-270). The experiment in a line: compounds binding XIP fragment 251-270 – biochemical, small-molecule microarray, fluorescence 635/667 nm, 0.5 µg/mL protein, primary screen (AID 1183). Conditions: fluorescence 635 nm, higher = more signal.
A short description of assay [13]: blood-stage malaria parasite viability loss – strain 3D7, DAPI fluorescence, 100 nL, primary screen (AID 1184).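 Also: parasites grown inside human red blood cells in medium with human serum.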 Particulars: P. falciparum 3D7 growth, 3 d, higher = more signal.
Assay [14] addresses Homeobox protein Hox-A13 (Mus musculus) (UniProt Q62424). The experiment in a line: disruptors of Hoxa13 oligonucleotide interaction – biochemical, fluorescence polarization, labeled oligonucleotide, primary screen (AID 1185). Conditions: Hoxa13:DNA binding, 15 min, higher = more signal, called active from +8 up or from −8 down. Background: Fluorescence polarisation rises when a labelled molecule tumbles more slowly, as on binding a larger partner.

Assay [15] in a line: blockers of DNA damage checkpoint Chk1 activation – imaging, HeLa, hydroxyurea, phospho-Chk1 antibody, percent positive cells, primary screen (AID 1186). Conditions: hydroxyurea-induced phospho-Chk1 immunofluorescence imaging, higher = more signal.
The nature of assay [16]: blockers of DNA damage checkpoint Chk1 activation – imaging, HeLa, hydroxyurea, phospho-Chk1 nuclear intensity, primary screen (AID 1187). Particulars: hydroxyurea-induced phospho-Chk1 immunofluorescence imaging, higher = more signal.

Structures are written as SMILES. The source made the active and inactive calls. Unless noted, no rule for the calls is given here.

Chain of E3 ubiquitin-protein ligase XIAP (Homo sapiens) (P98170 whole entry, looked up, the tested form may be a part): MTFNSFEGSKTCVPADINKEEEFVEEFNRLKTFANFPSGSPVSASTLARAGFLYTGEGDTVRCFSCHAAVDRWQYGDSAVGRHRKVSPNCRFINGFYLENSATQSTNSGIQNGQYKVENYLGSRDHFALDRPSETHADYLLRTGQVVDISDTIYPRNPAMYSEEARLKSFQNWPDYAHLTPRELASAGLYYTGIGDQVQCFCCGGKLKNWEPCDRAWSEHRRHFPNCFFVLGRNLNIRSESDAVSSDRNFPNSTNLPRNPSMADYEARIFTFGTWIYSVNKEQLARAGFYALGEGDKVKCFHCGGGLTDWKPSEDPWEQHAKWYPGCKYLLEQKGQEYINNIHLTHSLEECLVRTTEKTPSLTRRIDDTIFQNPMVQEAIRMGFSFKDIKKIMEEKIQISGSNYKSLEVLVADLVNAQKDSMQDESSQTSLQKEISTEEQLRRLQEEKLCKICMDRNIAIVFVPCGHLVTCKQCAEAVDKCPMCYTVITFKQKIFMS
Chain of Dihydroorotate dehydrogenase (quinone), mitochondrial (Plasmodium falciparum (isolate 3D7)) (Q08210 whole entry, looked up): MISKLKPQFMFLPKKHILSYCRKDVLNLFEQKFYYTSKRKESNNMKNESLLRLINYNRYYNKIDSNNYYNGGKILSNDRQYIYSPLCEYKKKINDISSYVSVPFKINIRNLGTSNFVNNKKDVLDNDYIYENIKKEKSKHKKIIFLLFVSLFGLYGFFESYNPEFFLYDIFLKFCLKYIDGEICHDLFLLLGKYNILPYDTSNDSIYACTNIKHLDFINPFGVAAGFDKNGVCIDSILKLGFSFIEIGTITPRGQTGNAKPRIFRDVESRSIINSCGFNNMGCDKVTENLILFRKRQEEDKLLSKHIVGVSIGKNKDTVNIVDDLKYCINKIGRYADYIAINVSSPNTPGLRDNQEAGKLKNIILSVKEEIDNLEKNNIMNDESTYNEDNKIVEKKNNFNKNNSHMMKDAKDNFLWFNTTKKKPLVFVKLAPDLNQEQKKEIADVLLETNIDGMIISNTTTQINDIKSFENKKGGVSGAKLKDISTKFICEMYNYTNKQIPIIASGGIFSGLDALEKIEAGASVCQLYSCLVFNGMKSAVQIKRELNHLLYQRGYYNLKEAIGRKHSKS
Chain of Homeobox protein Hox-A13 (Mus musculus) (Q62424 whole entry, looked up): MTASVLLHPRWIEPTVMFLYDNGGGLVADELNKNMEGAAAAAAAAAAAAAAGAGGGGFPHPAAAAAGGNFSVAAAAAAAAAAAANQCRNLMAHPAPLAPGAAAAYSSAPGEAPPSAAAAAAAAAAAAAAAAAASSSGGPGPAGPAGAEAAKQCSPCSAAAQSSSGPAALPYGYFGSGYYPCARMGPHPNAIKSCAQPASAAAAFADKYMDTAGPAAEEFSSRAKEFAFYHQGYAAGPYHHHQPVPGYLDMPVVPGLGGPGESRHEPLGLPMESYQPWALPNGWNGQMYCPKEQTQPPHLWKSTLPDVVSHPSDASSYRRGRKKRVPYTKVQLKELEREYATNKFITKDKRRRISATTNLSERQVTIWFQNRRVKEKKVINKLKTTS

Consider `COC(=O)C1(Cc2ccccc2)C=C2C(=C(C(C)C)C(=O)C2C)CN1` (stereo not drawn), for which the z-score in assay [1] was -0.88; in [2] it was 0.736 (inactive); in assay [3], -2.2 (inactive); in [5] it was 1.35 (inactive); in assay [6], 0.905 (inactive); in assay [7] it was -0.999 (inactive). Also, the z-score is -0.927 (inactive) in assay [8]; -1.59 in assay [9]; -1.07 in [13]; -9.8 (active) in assay [14]; 0.366 (inactive) in [15]; 0.602 (inactive) in assay [16]. In addition, the composite z-score in assay [4] is -1.72 (inactive); in [10] it was 0.0493; in [11], 0.0989 (inactive); in [12], 0.648.
`[N-]=[N+]=Nc1ccccc1C[C@@]1(C(=O)O)N=C(c2ccc(OCCCO)cc2)O[C@@H]1c1ccccc1`: the z-score in [1] is 1.06; in assay [2], -2.01 (inactive); in assay [3], -0.161 (inactive); in assay [5], 0.342 (inactive); in assay [6], -0.583 (inactive); in assay [7], -0.26 (inactive). Also, the z-score is -0.523 (inactive) in assay [8]; 0.229 in [9]; -0.188 in [13]; -5.79 (inactive) in assay [14]; 0.167 (inactive) in assay [15]; 0.149 (inactive) in assay [16]. Also, the composite z-score in [4] is 0.624 (inactive); in assay [10] it was 0.427; in assay [11], 0.57 (inactive); in assay [12], 0.707.
Consider `CC[C@@H]1[C@H]2C3C(=O)N(CC)C(=O)C3CC(=O)[C@H]2[C@H](c2ccc(C)cc2)N1S(=O)(=O)c1ccc(C)cc1` (stereo partly drawn), for which the z-score in [1] was -0.881; in assay [2], 0.252 (inactive); in assay [3], -0.25 (inactive); in assay [5], -0.144 (inactive); in assay [6], 0.561 (inactive); in assay [7] it was -0.339 (inactive). Further, the z-score is 0.25 (inactive) in [8]; -0.695 in assay [9]; -0.915 in [13]; -4.84 (inactive) in assay [14]; 0.2 (inactive) in assay [15]; -0.264 (inactive) in assay [16]. For the same molecule, the composite z-score was -0.0972 (inactive) in [4], -0.119 in assay [10], 0.117 (inactive) in assay [11] and 0.643 in assay [12].
Turning to `O=C(CS)NCCCCCCNC(=O)[C@@H]1C[C@@H]2C(=O)N3CCC[C@H]3C(=O)N2[C@@H]1c1cccc(OCCO)c1`, the z-score in [1] is -0.306; in assay [2] it was -0.21 (inactive); in assay [3] it was 0.832 (inactive); in assay [5] it was 0.42 (inactive); in assay [6], -1.5 (inactive); in [7] it was 0.743 (inactive). In addition, the z-score in assay [8] is 1.65 (inactive); in assay [9], 0.356; in [13], 0.0153; in assay [14], -3.25 (inactive); in assay [15] it was -1.31 (inactive); in assay [16], -0.971 (inactive). Further, the composite z-score in assay [4] was -0.968 (inactive); in assay [10], 0.0022; in assay [11] it was 1.97 (inactive); in [12], 0.864.
Consider `C=CCNC(=O)[C@@H]1[C@H]2C(=O)O[C@H](c3ccccc3)[C@H](c3ccccc3)N2[C@H](c2ccccc2OCCO)[C@@]12C(=O)N(C(=O)OCCOC)c1ccc(C#CC3=CCCCC3)cc12`, for which the z-score in assay [1] is 0.402; in assay [2] it was 0.466 (inactive); in assay [3], -1 (inactive); in [5], 2.19 (inactive); in [6], 1.08 (inactive); in assay [7], 0.368 (inactive). The z-score in assay [8] was 0.628 (inactive); in assay [9] it was -1.31; in assay [13], -2.08; in assay [14], 1.31 (inactive); in assay [15], -0.136 (inactive); in assay [16] it was -0.103 (inactive). The composite z-score was -0.458 (inactive) in assay [4], 0.0683 in assay [10], 0.0103 (inactive) in assay [11] and 0.769 in assay [12].
As for `COc1ccc(NN2C(C(O)c3ccco3)C=CC3C(=O)N(C4CCCCC4)C(=O)C32)cc1` (stereo not drawn), the z-score in assay [1] is 0.502; in assay [2], -1.11 (inactive); in [3], -1.59 (inactive); in assay [5], 0.546 (inactive); in assay [6], -0.0552 (inactive); in assay [7], -0.624 (inactive). Also, the z-score in assay [8] was -0.109 (inactive); in assay [9] it was -1.55; in assay [13] it was -0.244; in assay [14], -3.76 (inactive); in assay [15] it was -0.266 (inactive); in assay [16], -0.504 (inactive). Also, the composite z-score was 0.181 (inactive) in [4], 0.065 in assay [10], 0.902 (inactive) in [11] and 0.68 in assay [12].
Regarding `C[N+](C)(C)CCCC[C@@H]1NC(=O)[C@@H]2C[C@H](C(=O)O)[C@H](c3ccc(O)cc3)N2C1=O`, the z-score in assay [1] was -1.16; in assay [2], 0.824 (inactive); in [3], 0.18 (inactive); in assay [5], 0.103 (inactive); in [6] it was 0.0252 (inactive); in assay [7], 0.233 (inactive). Besides, the z-score in assay [8] was 0.596 (inactive); in assay [9] it was -0.339; in [13] it was -0.195; in assay [14], -1.93 (inactive); in assay [15], 0.115 (inactive); in [16], 0.274 (inactive). Also, the composite z-score in assay [4] is -11.6 (active); in assay [10] it was -0.199; in assay [11], 2.65 (inactive); in assay [12], 0.124.
Take `CC(C)(C)OC(=O)CC[C@@]1(C(=O)O)N=C(c2ccc(OCCCO)cc2)O[C@@H]1c1ccccc1CN=[N+]=[N-]`: the z-score in assay [1] is 0.911; in assay [2], -0.496 (inactive); in assay [3], -0.378 (inactive); in [5], -0.0988 (inactive); in [6] it was 0.323 (inactive); in assay [7], 1.35 (inactive). Moreover, the z-score is 1.35 (inactive) in assay [8]; -1.09 in [9]; 0.664 in assay [13]; -4.73 (inactive) in [14]; -0.0889 (inactive) in [15]; -0.0647 (inactive) in assay [16]. Moreover, the composite z-score in [4] is 0.221 (inactive); in assay [10], 0.492; in [11] it was -0.168 (inactive); in assay [12] it was 0.963.
